According to PubChem BioAssay (NCI):
This is part of a sample that, as a whole, favours compounds with a hit. Of some 83,000 tested, about 20% had one in any assay.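 Percent growth is the endpoint: 0 to 100 indicates growth inhibition (40 means 60% inhibition), 0 means no net growth, and negative values indicate cell death.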 Active and inactive are the calls of the source. Rule for the calls: active = growth percent below 10; inactive = the rest.

system: RPMI-8226 leukemia; assay: NCI-60 one-dose screen, 48 h (100 = growth as untreated, 0 = no growth, -100 = all killed); settings: 10 µM unless noted

Compound | growth
COc1nc(OC)nc(-c2cc(C(=O)c3ccc(Br)cc3)n3cc(C)cc(C)c23)n1 | 76.4% (inactive)
CC(=O)OCC(=O)[C@@]1(O)[C@H](C)C[C@H]2[C@@H]3C=C(C)C4=Cc5c(cnn5-c5ccc(F)cc5)C[C@]4(C)[C@H]3[C@@H](O)C[C@@]21C | -16.8% (active)
Brc1c(-c2ccncc2)nc2n1CCS2 | 60.2% (inactive)
CCC1(CC)C(OC)NC(Br)=C(C#N)C1(C#N)C(N)=O (stereo not drawn) | 132% (inactive)
COc1ccc(CN2C(=O)/C(=C\C(=O)c3ccc(OCCN4CCCC4)cc3)c3ccccc32)cc1 | -4.7% (active)
COc1ccc(/C=C2\SC(=O)N(Cc3cc(=O)oc4ccc(OC)cc34)C2=O)cc1 | 64.1% (inactive)
c1cc(C2CCCCC2)ccc1OCCCCCCN1CCNCC1 | -31% (active)
COc1cc(/C=C/C(=O)/C=C(/C=C/c2ccc(OC(C)=O)c(OC)c2)OB(F)F)ccc1OC(C)=O | 14.3% (inactive)
Cc1c([C@H](C(Cl)Cl)[C@H](O)[C@H]2C[C@H](C)C(=O)O2)ccc2c1C(=O)[C@H]1[C@H]2C[C@@H](Br)[C@@]23O[C@@H](CO[C@H]2O)CC13C (stereo partly drawn) | 26.7% (inactive)
O=C1/C(=N\c2cc(=O)[nH]n2S(=O)(=O)c2ccccc2)Nc2ccccc21 | 95.2% (inactive)
N=C(N)c1ccc(-c2ccc(-c3ccc(Cl)cc3)s2)s1 | -38.2% (active)
O=Nc1c(-c2c(O)[nH]c3cc(Br)ccc23)[nH]c2ccccc12 | -5.99% (active)
CC(C)(C)C(=O)OCOP(=O)(OCOC(=O)C(C)(C)C)C1CC(O)N(O)C1=O (stereo not drawn) | 9.24% (active)
